About 14,000 (4.5%) of roughly 310,000 compounds showed an effect of 50% or more. The effect is printed as a negative number. What follows is part of a selection rich in strong results, with near analogues and random picks from the rest.
Biological target: human ether-à-go-go-related gene (hERG) potassium channel (human, UniProt Q12809)
Assay: primary screen, population patch clamp on CHO cells stably expressing hERG; higher = less effect of the substance
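Also: peak tail current of the secondary pulse compared with the same well before compound.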

Chain of human ether-à-go-go-related gene (hERG) potassium channel (Q12809 whole entry, looked up): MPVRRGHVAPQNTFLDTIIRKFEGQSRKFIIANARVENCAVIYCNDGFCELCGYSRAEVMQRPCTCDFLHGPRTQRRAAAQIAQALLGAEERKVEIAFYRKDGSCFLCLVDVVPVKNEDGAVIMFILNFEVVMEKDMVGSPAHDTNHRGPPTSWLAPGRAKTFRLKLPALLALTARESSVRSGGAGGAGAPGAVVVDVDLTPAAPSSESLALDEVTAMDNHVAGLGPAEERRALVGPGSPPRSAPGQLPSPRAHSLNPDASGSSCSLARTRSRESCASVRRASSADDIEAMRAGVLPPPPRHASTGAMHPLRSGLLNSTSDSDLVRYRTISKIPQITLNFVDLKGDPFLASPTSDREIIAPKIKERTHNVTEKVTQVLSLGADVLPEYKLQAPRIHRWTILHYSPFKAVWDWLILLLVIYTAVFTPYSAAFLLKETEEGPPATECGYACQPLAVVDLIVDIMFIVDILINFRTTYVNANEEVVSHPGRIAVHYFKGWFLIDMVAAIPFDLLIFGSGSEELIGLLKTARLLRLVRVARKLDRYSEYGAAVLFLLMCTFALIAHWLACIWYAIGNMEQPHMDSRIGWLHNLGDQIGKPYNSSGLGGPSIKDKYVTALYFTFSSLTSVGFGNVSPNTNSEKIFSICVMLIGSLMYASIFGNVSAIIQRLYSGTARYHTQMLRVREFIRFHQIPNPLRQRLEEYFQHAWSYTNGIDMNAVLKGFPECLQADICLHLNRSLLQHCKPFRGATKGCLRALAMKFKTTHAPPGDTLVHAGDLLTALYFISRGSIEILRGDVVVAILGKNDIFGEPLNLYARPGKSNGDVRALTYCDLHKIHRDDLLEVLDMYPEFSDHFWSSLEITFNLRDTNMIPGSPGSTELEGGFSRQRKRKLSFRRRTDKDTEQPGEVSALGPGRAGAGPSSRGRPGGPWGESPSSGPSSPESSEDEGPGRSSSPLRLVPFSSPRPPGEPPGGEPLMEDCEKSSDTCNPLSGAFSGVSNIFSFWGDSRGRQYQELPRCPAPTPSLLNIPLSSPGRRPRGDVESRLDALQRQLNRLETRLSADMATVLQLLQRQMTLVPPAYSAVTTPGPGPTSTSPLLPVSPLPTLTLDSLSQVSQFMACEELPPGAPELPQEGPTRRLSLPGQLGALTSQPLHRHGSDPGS

SMILES | hERG current change (%, negative = inhibition) at 10uM [%]
COc1ccc(/C=C(\NC(=O)c2ccc(Cl)cc2)C(=O)NCCCn2ccnc2)cc1OC | 13.9
CSc1ncccc1C(=O)NCc1ccccc1Cl | -7.25
CCn1c(SCC(=O)N2c3ccccc3CC2C)nnc1-c1ccco1 (stereo not drawn) | -17.6
Cc1cc(NC(=O)Cn2nnc(-c3ccccc3NC(=O)c3ccccc3F)n2)no1 | 12.5
CCOC(=O)C1CCN(S(=O)(=O)c2ccc3[nH]c(=O)ccc3c2)CC1 | -45.3
CCOc1ccc(N2CC(C(=O)N3CCc4ccccc4C3)CC2=O)cc1 (stereo not drawn) | -75
OCC1CCCN(c2ncnc3scc(-c4ccccc4)c23)C1 (stereo not drawn) | 3.73
COc1ccc(OC)c(/C=C(\C)C(=O)c2c(C)cc(C)[nH]c2=O)c1 | 7.34
CCCCCC1CC(CC(=O)NC(=S)Nc2ccc([N+](=O)[O-])cc2)C(=O)O1 (stereo not drawn) | -0.0907
CCO[C@@H]1OC(C(=O)NCc2nc3ccccc3[nH]2)=C[C@H](c2ccccc2)[C@H]1CCCO | -25.4
CCOC(=O)N1CCN(C(=O)/C(=C\c2ccc(SC)cc2)NC(=O)c2ccccc2)CC1 | -78.5
COc1ccc(CN2CCc3ccccc3C2)c(OC)c1 | -28.4
Cl.OC(CN1C2=NCCCN2c2ccccc21)c1ccc(Br)cc1 (stereo not drawn) | -83.9
O=C(COc1cccc2c1CCN(Cc1ccccc1)C2=O)NCc1ccco1 | -70.3
CCOC(=O)C(C)Sc1nc2c(c(=O)[nH]c(=O)n2C)n1Cc1ccc(Cl)cc1 (stereo not drawn) | -75
Cc1c(C(=O)/C=C/N(C)C)nnn1-c1ccc(F)c(Cl)c1 | 2.73
Cc1ccc(N2CCCn3c2cc(C)c(C#N)c3=O)cc1Cl | -22.8
O=C(CN1CCN(Cc2ccc(Cl)cc2)CC1)N/N=C/c1ccncc1 | -80.1
Cl.O=C(OCCN1CCOCC1)c1ccc(Cl)cc1Cl | -0.913
CCN1CCN(c2cc(C)c3cc(NC(=S)N4CCOCC4)ccc3n2)CC1 | -23.4
Cc1nc2ncnn2c(C)c1CCC(=O)N1CCc2ccccc2C1 | -63.4
CN1CCN(c2ccc(S(=O)(=O)N3CCCCC3)cc2NC(=O)/C=C/c2ccc(OC(F)F)cc2)CC1 | -39.2
O=C(NCc1ccco1)C1CCCN(S(=O)(=O)c2ccc(Cl)cc2)C1 (stereo not drawn) | -13.2

SMILES | hERG current change (%, negative = inhibition) at 10uM [%]
CCOC(=O)N1CCC(Nc2c(N3CCN(c4cc(Cl)ccc4C)CC3)c(=O)c2=O)CC1 | -80.4
COc1ccc(-c2noc3c2-c2nc(-c4ccc(Cl)cc4)sc2CC3)cc1 | 9.5
COc1ccc(CCNC(=O)C(=O)NCC2OCCN2S(=O)(=O)c2ccc(Br)cc2)cc1 (stereo not drawn) | -7.02
CCOC(=O)C1CCCN(CC(=O)Nc2c(C(=O)OC)[nH]c3ccccc23)C1 (stereo not drawn) | -25.2
CCOc1ccc(OCCOC(=O)C2CCN(S(=O)(=O)c3ccc(C)c(C)c3)CC2)cc1 | -22.4
O=C(Nc1ccc(F)cc1F)N1CCN(c2ncccn2)CC1 | -8.77
Cc1[nH]n(-c2ccccc2)c(=O)c1C=Nc1cnc2ccccc2c1 | -8.67
CCCN1CCCC(C(=O)c2cc(C)c(OC)c(C)c2)C1 (stereo not drawn) | -3.65
CCOc1ccc(NC(=O)[C@@H]2CCCN2C(=O)c2cccs2)cc1S(=O)(=O)N1CCCCC1 | 10.5
Cn1c(SCC(=O)Nc2nccs2)nnc1C12CC3CC(CC(C3)C1)C2 | -6.22
COc1ccccc1NC(=O)NCC(c1ccco1)N1CCCCC1 (stereo not drawn) | 14.8
Cc1ccccc1N1CCN(CCCCN2C(=O)C3CCCN3C2=O)CC1.Cl.O (stereo not drawn) | -65.4
O=P(C(=Nc1ccc(Cl)cc1)N1CCOCC1)(N1CCOCC1)N1CCOCC1 | -17.6
Cn1c(=O)[nH]c(=O)c2c1nc(N1CCN(CCO)CC1)n2Cc1ccccc1Cl | -6.38
Cc1cc(=O)n2nc(N3CCC(C(=O)NCc4ccccc4)CC3)sc2n1 | -3.68
CC12CN3CN(C1)CC(c1ccccc1)(C3)C2=O | 12.7
CCN(CC)CCCN1C(=O)CSC1c1ccc2c(c1)OCO2.Cl (stereo not drawn) | -39.2
Cc1nn2c(NCCCN(C)C)c3c(nc2c1-c1ccccc1)CCC3 | -59.4
Cc1ccc(-c2nnc(N3CCCCC3)c3ccccc23)cc1S(=O)(=O)N(C)C | -27
O=C(NCc1ccccc1)N1CCN(c2ccccc2F)CC1 | 1.22
COCCCNC(=O)CC(NS(=O)(=O)c1ccc(Cl)cc1)c1ccc(OC)cc1 (stereo not drawn) | -0.0404
Nc1ccc(C#Cc2c(-c3ccsc3)oc3ccc(N4CCOCC4)cc23)cc1 | 5.98
O=C(CSc1ccccc1)N1CCCC(N2CCN(c3cccc(Cl)c3)CC2)C1 (stereo not drawn) | -54.1

SMILES | hERG current change (%, negative = inhibition) at 10uM [%]
CCN(CC)c1ncc(C#N)c(N)n1 | 8.37
CC1=NN(c2ccccc2)C(=O)/C1=C/c1ccc[nH]1 | -7.74
COc1cc(CCC(=O)Nc2cc(Cl)ccc2N2CCN(C)CC2)cc(OC)c1OC | -10.2
CCOC(=O)c1ccccc1NC(=O)COc1cc(=O)n(CC)c2ccccc12 | 5.47
Br.COc1ccc(N=C/C=C2/C=C(c3ccccc3)OC(C)(C)O2)cc1 | -49.1
Cc1c(CCOC(=O)c2ccccc2)sc[n+]1CC(=O)c1ccc(Br)cc1.[Br-] | -77
CCOC(=O)C1CCN(S(=O)(=O)c2c(C)noc2C)CC1 | -37.9
CC1C=CCC2C(=O)N(c3ccc(Cl)cc3O)C(=O)C12 (stereo not drawn) | -2.47
O=C(CN1CCN(Cc2ccccc2)CC1)c1ccccc1 | 1.35
CCCNC(=O)c1onc(CSc2ccc(Cl)cc2)c1C(=O)NCC1CC1 | -8.67
COCCn1c(SCC(=O)N2CCOCC2)nnc1-c1ccncc1 | -7.01
N#CCCN1CCN(Cc2cc(-c3ccccc3)ccc2O)CC1 | -48.8
O=C(c1ccc2c(=O)n3c(nc2c1)CCCCC3)N1CCN(c2ccc([N+](=O)[O-])cc2)CC1 | -73
CCCCC[C@H]1CN(CCCC)C(=O)[C@@H]1CC(=O)NCc1ccccc1 | -73.5
Cc1cccc(-c2nsc(SCC(=O)c3ccc(Cl)cc3)n2)c1 | 23.3
CCOC(=O)C1(Cc2cccc(OC)c2)CCN(C(C)COC)CC1 (stereo not drawn) | 5.9
O=C(Nc1cccc(Cl)c1)c1ccc(NCC2CCCO2)c([N+](=O)[O-])c1 (stereo not drawn) | -2.53
CCOC(=O)c1cnc2c(Cl)cccc2c1NCCN(C)C.Cl | -25.6
Fc1ccc(N2CCN(c3nc(CN4CCOCC4)nc4scc(-c5ccccc5)c34)CC2)cc1 | -5.05
Cc1csc(NC(=O)CSc2ccc(-c3ccccn3)nn2)n1 | -73.6
Fc1ccc(C2=CC(c3ccco3)n3nnnc3N2)cc1 (stereo not drawn) | -6.76
CCCCC(O)CN1CCC(c2ccccc2)CC1 (stereo not drawn) | -56.6
O=C(COc1ccc(Br)cc1F)NC1CCN(Cc2ccccc2)CC1 | -74

SMILES | hERG current change (%, negative = inhibition) at 10uM [%]
O=c1[nH]c(/C=C/c2ccccc2)c([N+](=O)[O-])c(=O)[nH]1 | 5.45
C/C(NC(=O)c1cccs1)=C1\C(=O)C[C@@H]2[C@H]1C2(C)C | -19.6
CCOC(=O)N1CCN(S(=O)(=O)c2ccc3c4c(cccc24)C(=O)N3)CC1 | -14.5
OCC1(Cc2ccc(Cl)cc2)CCN(CC2CC=CCC2)CC1 (stereo not drawn) | -76.7
Cc1ccc(NS(=O)(=O)c2cc(C(=O)NCc3ccccn3)ccc2Cl)cc1C | -47
Clc1ccc(CN2CCCCCC2)cc1Cl | -7.66
COC(=O)c1cc(-c2ccc(Cl)cc2Cl)n[nH]1 | 14.1
COC(=O)c1sccc1NC(=O)Nc1cc(OC)ccc1OC | -57.4
CCOc1ccc(CCNC(=O)c2cccc(S(=O)(=O)N3CC(C)OC(C)C3)c2)cc1OCC (stereo not drawn) | -27.3
O=C(COC(=O)c1ccccc1C(=O)N1CCN(c2ccccc2)CC1)Nc1ccccc1 | -25.8
COc1ccc(C(C)=O)cc1COC(=O)c1ccc(S(=O)(=O)N(C)C)cc1 | -2.42
CC(=O)Nc1ccc(NC(=O)c2c(-c3ccccc3Cl)noc2C)cc1 | 5.89
CN(/N=C/Cc1nnnn1-c1ccc(Cl)cc1)c1ccccc1 | -7.54
Cc1cc(NC(=O)C23CCC(C)(C(=O)O2)C3(C)C)no1 (stereo not drawn) | 12
Cc1c(C(=O)N2CCCc3ccccc32)oc2ccc(S(=O)(=O)N3CCOCC3)cc12 | -44.2
CCC1c2ccc(C)n2CCN1C(=O)Nc1ccccc1C(=O)OC (stereo not drawn) | 6.11
COc1ccccc1N(C(=O)CCl)c1cn(C(C)=O)c2ccccc12 | -10.6
Cc1noc(C)c1COc1ccc(C(=O)N(C)CCOc2ccccc2)cc1 | -26.2
OCCCc1nc2n(n1)C(c1ccccc1)C=C(c1ccccc1)N2 (stereo not drawn) | -17.3
Cc1c2cnn(CC(=O)N3CCC4(CC3)OCCO4)c(=O)c2c(C)n1Cc1ccc(F)cc1 | -7.31
CCOC(=O)C1(CCOC)CCN(C(C)CCc2ccc(OC)cc2)CC1 (stereo not drawn) | -71.1

From paper PMC4336329 (PLoS ONE, 2015)
